Screening results from PubChem BioAssay.
This is one part of a sample in which hits are shown more often than they occur.
Pf Dd2 growth: blocks in vitro growth of P. falciparum Dd2. P. falciparum Dd2 growth, SYBR Green, 72 h. 120,000 tested, 4.3% active. Potency, µM (doses to about 28.9 µM), without a hit: at the highest dose activity, negative = inhibition, hits mostly inhibitors. AID 1347417; active = well fitted inhibition curve with a large enough effect;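 note: plate controls were DMSO vehicle for no effect and reference drug for full effect; nearly all actives have a fitted effect of over 65% in size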
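Readout: SYBR Green fluorescence, 485 nm excitation, 535 nm emission, after ~16 h lysis at 37C. Before that, Dd2-infected red cells (2.5% hematocrit) grew 72 h with compound, 29 uM top final concentration.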
* hit, by the source's call; i = inactive; [ ] = dose if it differs, or a comment. Potency is the fitted concentration of half-maximal effect.

SMILES | Pf Dd2 growth
Cc1nn(-c2ccc(F)cc2)c(Oc2ccc(F)cc2F)c1CCC(=O)NCC1CC1 | i
CC1=C(C(=O)Nc2ccc(C)cc2)C(c2ccccc2Cl)n2nnnc2N1 (stereo not drawn) | 23.5%
O=C1NC2(CCN(C(=O)c3cccnc3)C2)N=C1c1cccnc1 (stereo not drawn) | 8.1%[44.1 µM]
CCOC(=O)C1CCCN(C(=O)C2CC(c3ccccc3)CN(C(=O)c3cccc(F)c3)C2)C1 (stereo not drawn) | i
Cn1c(CO[C@H]2CN(C(=O)c3cccnc3)C[C@H]2F)nc2ccccc21 | 11.5%[44.1 µM]
COCC(=O)NC[C@H]1O[C@H](Cc2cc(-c3ccc(F)cc3)on2)CC[C@@H]1O | 14.1µM*
COc1cccc(-c2cc3c(=O)n(CCNC(=O)c4ccoc4)ccn3n2)c1 | -5.7%
CCNC(=O)O[C@@H]1CC[C@]2(C)C(CC[C@@H](O)[C@H]2CC(=O)NCc2ccc(F)cc2)[C@]1(C)CO (stereo partly drawn) | -5.3%
CC1(CCCCc2ccccc2)COc2ccc(C(=O)NCc3ccncc3)cc2N1 (stereo not drawn) | i
COc1ccc(CN2C=C(C(=O)O)C(C)=NS2(=O)=O)cc1F | -12.5%
Cc1ccc(C)c(CN2C(=O)C(=O)c3ccccc32)c1 | -23.4%
CNc1cc(C2CC(NS(=O)(=O)c3cc(C)sc3C)C2)nc(N)n1 (stereo not drawn) | 8.91µM*
COC(=O)CNC(=O)C1CCc2nnc(-c3ccc(Cl)nc3)n21 (stereo not drawn) | 70.7%
CCC(CC)n1c(=O)n(CCCc2cccnc2)c2cc(C(=O)O)cnc21 | -9.4%
CN1C[C@H](N(C)C)CCC[C@@H](C(=O)NCc2cc(F)cc(F)c2)CC1=O | -11.3%[44.1 µM]
O=C(Cc1cccc(Cl)c1)N1CCC2(CC1)COc1ccccc1[S+](=O)([O-])N2 | -10.4%
Cc1ccc(C)c(CNC(=O)CCc2conc2-c2ccc(F)cc2)c1 | -24.1%
Cc1cc(C)cc(-c2ccc(C=O)cc2)c1 | -11.3%[44.1 µM]
O=C(NC1CCCN(c2cc(-c3ccc(F)cc3)[nH]n2)C1)c1cc(F)ccc1F (stereo not drawn) | -3.0%
Cc1noc(C)c1-c1cc(-c2ccncc2)cn2cncc12 | -27.3%[44.1 µM]
COc1ccc(NC(=O)Cn2cnc3sc(C)c(S(=O)(=O)N4CCN(C)CC4)c3c2=O)cc1Cl | 9.9%
O=C(c1ccccc1)N1CCCCC12Cc1ccccc1NC2=O (stereo not drawn) | i
C=CCOC(=O)C1=C(C)N=C2SC=C(CC(=O)N3CCCC3)N2C1c1ccccc1Cl (stereo not drawn) | -24.0%
CC(C)NC(=O)N1CCN(C(=O)C2CCCCC2)[C@@H](C(=O)N[C@@H](CC2CCCCC2)C(N)=O)C1 | -21.4%
Cc1noc(C)c1-c1cc2cc(C(C)C)oc2c(NCCN2CCOCC2)n1 | 10µM*
SMILES | Pf Dd2 growth
COc1ccc(CNC(=O)C(C)n2ccc3cc(S(=O)(=O)N4CCCC4)ccc32)cc1OC (stereo not drawn) | i
CC(C)CCN1CC(Oc2ccc(F)c(F)c2)C1 | 3.4%[44.1 µM]
Cc1ccc(-c2nc(CCNC(=O)c3ccc(C)c(C)c3)cs2)cc1 | 14.5%
O=C(N[C@H](c1ccccn1)C1CC(O)C1)c1cc(=O)n(-c2ccccc2)[nH]1 (stereo partly drawn) | 1.41µM*
Cc1cc(Nc2cccc(C(F)(F)F)c2)nc2ccc(NC(=O)c3ccc(N(C)C)cc3)cc12 | 2.82µM*
CCn1ncc(N2CCCC(CC(=O)NCCc3cccs3)C2)cc1=O (stereo not drawn) | i
COc1cccc(Cn2c(=O)n(CC3CCC(C(=O)N4CCOCC4)CC3)c(=O)c3sccc32)c1 (stereo not drawn) | 8.91µM*
Cc1cnc(CC2CCN(C(=O)NC(C)C)CC2)n1Cc1ccc(F)cc1 | i
CCc1ccccc1NC(=O)Cn1c(N(C)Cc2ccccc2)nc(C)cc1=O | -7.7%
CCCNc1cc(N2CCC(CCC(=O)N3CCN(c4ccccc4F)CC3)CC2)ncn1 | 11.2µM*
COCCN1C(=O)[C@H]2CN(Cc3ccc(OC(F)(F)F)cc3)C[C@H]2C1=O | 36.4%
O=C(CSCCN1CCCC1)N1CCC(n2cnnc2)CC1 | 16.9%
O=C(NCc1cccc(F)c1)c1cnc2n1CCN(CCc1ccccc1)CC2 | 28.2%[44.1 µM]
CN(C)Cc1nnc(C2CCN(C(=O)c3cn[nH]c3-n3cnnn3)CC2)n1C | -0.6%
O=C(Cc1ccc(Cl)cc1)N1CCC(n2cc(-c3nc(-c4ccccc4)no3)nn2)CC1 | 2µM*
COc1cccc(-c2ccccc2NC(=O)C2CCN(Cc3ccc(F)cc3)CC2)c1 | 7.94µM*
O=C(Cn1nc2c(cc1=O)CCCC2)NCCc1c[nH]c2ccc(F)cc12 | 1.1%
CC(C)c1nc2c(c(-c3ccc(O)cc3)n1)CCN(C(=O)c1cccc(Cl)c1)CC2 | 7.94µM*
O=C(NC1CCCC1)N1CCCC(Cn2c(C3CC3)nc3cccnc32)C1 (stereo not drawn) | i
CCOC(=O)c1ccc(NC(=O)Cc2noc3ccc(C)cc23)cc1 | -5.0%
CCn1cc(CN2CCCC23CCN(c2cc(C)nc4ccccc24)CC3)c(C)n1 | 2µM*
Cc1cccc(CN2C[C@]34C=C[C@H](O3)C(C(=O)N3CCc5ncccc5C3)C4C2=O)c1 (stereo partly drawn) | -0.4%
Cc1nc(-c2c3n(c(=O)n(CC(=O)Nc4ccc(F)c(Cl)c4)c2=O)CCCC3)no1 | -16.6%
COc1ccc(NC(=O)c2cc(CN3CCCC3)on2)cc1Cl | 458.2%[5.79 µM]
Cc1cc2[nH]c(=O)c(=O)[nH]c2cc1S(=O)(=O)N1CCN(c2cccc(C)c2C)CC1 | 7.94µM*
SMILES | Pf Dd2 growth
CC(C(=O)NCC1CCCO1)N1C(=O)COc2ccc(C(=O)COc3ccc(F)cc3F)cc21 (stereo not drawn) | i
O=C(c1ccc(Cl)cc1)N1CCC2(CC1)C(=O)NCN2Cc1ccccc1 | 3.5%
O=C1NCc2ccccc2CC12CCCN2Cc1cnc2ccccc2c1 (stereo not drawn) | 8.91µM*
O=C(NCc1cccc(Br)c1)c1ccc(NC(=O)N2CCCCc3ccccc32)cc1 | -3.1%
Cc1nnc(-c2cc(N3CCN(c4ccccn4)CC3)ccn2)n1C(C)C | -3.5%[44.1 µM]
CCOC(=O)c1c(S(=O)(=O)N2CCCC(C(=O)N3CCN(c4cc(C)ccc4C)CC3)C2)c(C)n(C)c1C (stereo not drawn) | 1µM*
O=C(c1ccc2c(Cl)c3c(nc2c1)CCCC3)N1CCN(c2ccccc2)CC1 | -16.4%
O=C1NCCCC12CCN(Cc1cccc(C(F)(F)F)c1F)C2 (stereo not drawn) | -20.1%
COc1ccc(-c2cc3c(c(OC)c2)OCCNC3)nn1 | -9.3%
c1ccc(-n2cc(CN3CCC(Oc4ccncc4)CC3)nn2)cc1 | -22.1%
COCCn1c(Cn2nc3n(c2=O)CCCCC3)nnc1C1CC(N)C1 (stereo not drawn) | -14.6%
Cc1cnc(CC2CCN(S(=O)(=O)c3cn(C)cn3)C2)n1Cc1ccccc1 (stereo not drawn) | -19.0%
O=C1NC(=NC2CCCC2)C2(CCN(Cc3ccc(F)cc3)C2)N1c1cc(F)cc(F)c1 (stereo not drawn) | 2µM*
CCOC(=O)c1c(NC(=O)c2ccc(Br)cc2)sc2c1CCCC2 | 1.4%
Cc1ccc(CC(=O)NCc2nnc3cc(-c4nc(C(C)C)no4)ccn23)cc1 | i
COc1ccccc1N1CCN(C(=O)Cn2cnc3sc(C)c(S(=O)(=O)N4CCC(C)CC4)c3c2=O)CC1 | 31.2%
COc1ccccc1NC(=O)c1ccc2c(Cl)c3c(nc2c1)CCCC3 | 12.3%
